A selection: hits, their analogues and other compounds. The true share with any hit is near 2.2%.
ANO1 activ = activators or potentiators of mouse TMEM16A chloride channel. B-score at 10 µM. AID 623877. 0.3% of 340,000 active. HEK293 TMEM16A/YFP-H148Q/I152L, iodide quench fluorescence; active compounds read low;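 active = fluorescence-ratio B-score plate-corrected deviation score at least 3 library SD below zero, with starting fluorescence score within 5 deviations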;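 note: channel opened by trigger with iodide after compound preincubation; score built on the fluorescence ratio of max minus min over baseline; more negative score means more quench and so TMEM16A activation or potentiation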
GRK2 inh = human GRK2 inhibition via aptamer displacement; P25098; bead flow cytometry, FAM-aptamer displacement from GRK2; inhibition of aptamer binding, % at 10 µM; 0.59% of 330,000 active;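 active = inhibition of aptamer binding above 40%, roughly 3 SD of noise, on plates passing a quality check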;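 note: median bead fluorescence of bound FAM aptamer so fluorescent compounds give negative values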
TMEM16A inh = blocks the mouse calcium-activated chloride channel TMEM16A; HEK293 TMEM16A/YFP iodide influx fluorescence, ionomycin; normalized B-score (activity score, 25-100; higher = stronger inhibition) at 10 µM; 1.2% of 310,000 active; AID 588511;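 active = ratio plate-corrected score three or more library SD toward inhibition, starting fluorescence score within five deviations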;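 note: score derived from kinetic fluorescence span divided by baseline fluorescence per well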
NOD2-RIPK2 inh = inhibitors of human NOD2-RIPK2 interaction; 0.38% of 360,000 active; inhibition, % at 4.98 µM; AID 624267; CHO BLA complementation NOD2-RIPK2, CCF4 ratio; in the data active = inhibition above about 21%;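 note: 0% = vehicle only and 100% = reference blocker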
TLR4 MyD88 comp = TLR4-MyD88 interaction inhibition in cells; AID 861; O00206+Q99836; inhibition, % at 8.4 µM; 0.18% of 200,000 active; HeLa CL3-4 TLR4/MyD88 BLA complementation, FRET ratio; in the data active = inhibition above about 25%;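 note: 0% = vehicle and 100% = reference inhibitor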
TLR9-MyD88 block = TLR9-MyD88 interaction inhibition. CHO BLA complementation TLR9-MyD88, CCF4 FRET ratio. inhibition, % at 4.98 µM. 0.21% of 340,000 active;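 active = inhibition above the mean over all tested compounds plus 3 SD, cut at about 21% in these data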;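 note: 0% = DMSO only wells and 100% = clavulanate BLA inhibitor control wells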
TMEM16A reconf = TMEM16A (mouse) chloride channel inhibition, re-confirmation | shares compounds with TMEM16A inh | HEK293 TMEM16A/YFP-H148Q, iodide quench fluorescence; ionomycin added to raise cell calcium | inhibition, % at 10 µM | 39% of 2,300 active;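 active = mean duplicate percent inhibition, scaled so buffer wells are 0 and the reference blocker 100, over three buffer SD above buffer mean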
TMEM16A Ca cntr = alters calcium mobilization in TMEM16A HEK293 cells, counter-screen; 2% of 2,300 active; shares compounds with TMEM16A inh; calcium response (% of ionomycin), % at 10 µM; TMEM16A/YFP HEK293, Fluo4 calcium mobilization;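 active = duplicate-averaged calcium signal over 20% of the ionomycin maximum, relative to buffer baseline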;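 note: each well's signal is peak minus trough fluorescence divided by its pre-addition baseline; 0% = buffer wells and 100% = ionomycin wells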
Parental YFP cnt = counter-screen for TMEM16A inhibitors: effect in parental YFP-HEK293 cells; 2,300 tested, under 10 active; iodide YFP quench, ionomycin; shares compounds with TMEM16A inh; YFP ratio F(max-min)/F0 at 10 µM;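 active = yellow fluorescent protein signal ratio exceeding the buffer control mean by over 5 SD of those controls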;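 note: ratio is mean of duplicate wells from kinetic YFP trace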
ClC-1 inh = blocks the rat ClC-1 voltage-dependent chloride channel; shares compounds with TMEM16A inh; 2,300 tested, under 10 active; ratio percent, % at 10 µM; CHO ClC-1-YFP, iodide influx fluorescence quench; iodide control reads 0, buffer control 100; AID 652236;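 active = duplicate-mean ratio percent above the mean of iodide-only control wells, which defines zero, plus 5 of their SD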;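 note: higher percent means stronger block of ClC-1 iodide influx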
* = called active by the depositor; i = inactive; . = not tested or not shown.

SMILES	ANO1 activ	GRK2 inh	TMEM16A inh	NOD2-RIPK2 inh	TLR4 MyD88 comp	TLR9-MyD88 block	TMEM16A reconf	TMEM16A Ca cntr	Parental YFP cnt	ClC-1 inh
COc1cccc(N2CC(C(=O)Nc3c(C(N)=O)oc4ccccc34)CC2=O)c1 (centres undefined)	i	1	i	-6	.	-5	.	.	.	.
O=C(CSC1CC(=O)N(CC(c2ccccc2)c2ccccc2)C1=O)Nc1ccc(Cl)cc1 (centres undefined)	i	0	25*	-7	12	-2	i	i	-1.1	-2
O=C1c2ccccc2NC(c2ccc(-c3ccc(F)cc3)o2)N1O (centres undefined)	i	0	.	-10	.	-7	.	.	.	.
CCCCNC(=O)C1(C)CCCCN1C(=O)c1ccc(OC)c(C(F)(F)F)c1 (centres undefined)	.	.	.	6	.	.	.	.	.	.
O=C(CCS(=O)(=O)c1ccccc1)N1CCN(c2cccc(C(F)(F)F)c2)CC1	i	5	25*	2	.	-4	i	i	-1.1	-15
Cc1ccc(Cl)cc1NC(=O)Nc1c(C)n(C)n(-c2ccccc2)c1=O	i	0	i	3	.	-8	.	.	.	.
O=C(Nc1nc(-c2ccccc2)cs1)c1ccc2c(=O)n3c(nc2c1)CCCCC3	i	0	100*	4	-12	-9	i	i	-1.2	-2
O=C1NC[C@H](CCCCN2CCN(Cc3ccccc3)C(=O)C2=O)N(Cc2ccccc2)C1=O	.	.	.	-5	.	.	.	.	.	.
COc1ccccc1NS(=O)(=O)c1cc(NC(=O)c2ccc(Cl)nc2)ccc1Cl	i	0	25*	2	2	6	26%*	i	-1.1	-16
c1cn(-c2ccc(-c3ccnc4ncnn34)cc2)cn1	i	3	i	-5	-5	0	.	.	.	.
O=C(c1cnn2c1NC(c1ccco1)CC2C(F)(F)F)N1CCN(c2cccc(Cl)c2)CC1 (centres undefined)	i	3	25*	4	-2	3	i	i	-0.95	-5
CCCCn1c(SCc2nc3ccccc3s2)nc2cc(S(N)(=O)=O)ccc21	i	2	25*	6	-5	6	i	i	-0.81	-3
CCCCNC(=O)C1(C)CCN1C(=O)c1oc2ccccc2c1C (centres undefined)	.	.	.	-6	.	.	.	.	.	.
O=C(Nc1nc(-c2ccccc2)cs1)c1ccc(=O)[nH]c1	i	2	25*	-5	-6	-1	26%*	i	-0.84	-8
Cc1cccc(OCCC(=O)Nc2ccc(C)c(S(=O)(=O)N3CCCCC3)c2)c1	i	1	25*	7	-14	0	34%*	i	-1.1	-13
O=C(Nc1cccc(S(=O)(=O)c2cccc(NC(=O)c3ccco3)c2)c1)c1ccco1	i	4	25*	-7	.	-1	20%*	i	-0.91	-14
CC(C)Cn1c(=S)[nH]c2cc(Cl)ccc21	i	1	i	9	-5	2	.	.	.	.
Cc1cccc(CC(Cc2nc3ccccc3[nH]2)c2nc3ccccc3[nH]2)c1 (centres undefined)	i	0	100*	-2	2	3	39%*	i	-0.89	-20
CCOC(=O)C(=O)Nc1ccc(S(=O)(=O)Nc2ncccn2)cc1	i	0	25*	8	-7	5	i	i	-1.1	2
Cc1ccc(NC(=O)COc2ccc(C3SCCS3)cc2)cc1	i	0	i	7	0	1	.	.	.	.
